Laboratory results: the supplement of paper PMC11732987, “Enantioselective OTUD7B fragment discovery through chemoproteomics screening and high-throughput optimisation” (Communications Chemistry, 2025)

Experiments:
Assay in all cases: log2 ratio of Biotin-Ahx-Ub-VS probe labelling (fragment/DMSO); higher = less target engagement (more negative = stronger competition), active = hit call of the paper (q ≤ 0.05, log2 ratio ≤ -1)
Settings in all cases: compound concentration: 200 uM; treatment time: 3 h
USP34 = USP34 (UniProt Q70CQ2)
Procedure, shortened: (§1)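 Labelled DUBs were enriched with NeutrAvidin, digested with LysC and trypsin, and run by diaPASEF LC-MS/MS. The labelling used Biotin-Ahx-Ub-VS at 0.5 µM final for 1 h on HEK293T lysate (495 µg per sample) previously treated in triplicate with fragment at 200 µM or vehicle for 3 h. Values are average log2 fragment/vehicle ratios by unpaired t-test on global-median-normalised Spectronaut quantities of proteins with ≥2 unique peptides.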

USP36 = target: T1, USP36 (UniProt Q9P275)
T1 sequence (whole entry): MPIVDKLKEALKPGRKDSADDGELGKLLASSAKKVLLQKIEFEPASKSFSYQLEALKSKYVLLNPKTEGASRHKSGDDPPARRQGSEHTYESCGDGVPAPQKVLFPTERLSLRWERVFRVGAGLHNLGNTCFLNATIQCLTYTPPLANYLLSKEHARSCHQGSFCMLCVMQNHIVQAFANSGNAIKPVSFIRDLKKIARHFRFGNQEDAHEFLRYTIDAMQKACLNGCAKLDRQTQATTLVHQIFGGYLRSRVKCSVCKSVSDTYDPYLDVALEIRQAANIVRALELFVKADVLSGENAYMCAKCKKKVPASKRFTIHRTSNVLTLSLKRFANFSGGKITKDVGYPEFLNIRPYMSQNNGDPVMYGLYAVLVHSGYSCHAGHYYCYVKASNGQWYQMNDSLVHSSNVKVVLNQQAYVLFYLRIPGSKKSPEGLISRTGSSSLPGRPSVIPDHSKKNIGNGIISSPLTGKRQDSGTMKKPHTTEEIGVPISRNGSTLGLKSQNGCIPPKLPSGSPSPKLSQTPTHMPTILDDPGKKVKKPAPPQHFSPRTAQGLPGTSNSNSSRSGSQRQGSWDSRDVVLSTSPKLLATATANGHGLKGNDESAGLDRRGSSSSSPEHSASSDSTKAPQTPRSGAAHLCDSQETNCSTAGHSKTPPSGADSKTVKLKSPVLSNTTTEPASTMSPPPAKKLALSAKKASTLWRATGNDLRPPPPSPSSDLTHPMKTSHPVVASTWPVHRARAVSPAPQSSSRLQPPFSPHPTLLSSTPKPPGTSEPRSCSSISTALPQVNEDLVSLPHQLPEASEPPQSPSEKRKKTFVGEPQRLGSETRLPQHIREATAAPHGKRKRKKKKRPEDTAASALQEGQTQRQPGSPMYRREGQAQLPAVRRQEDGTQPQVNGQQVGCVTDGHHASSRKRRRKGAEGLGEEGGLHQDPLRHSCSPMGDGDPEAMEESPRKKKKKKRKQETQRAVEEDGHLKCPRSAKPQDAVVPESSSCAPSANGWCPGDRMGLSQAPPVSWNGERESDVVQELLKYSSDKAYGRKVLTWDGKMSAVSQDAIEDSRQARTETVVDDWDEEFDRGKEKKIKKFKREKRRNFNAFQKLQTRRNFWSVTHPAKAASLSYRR
Procedure, shortened: as §1

USP38 = target: T2, USP38 (UniProt Q8NB14)
T2 sequence (whole entry): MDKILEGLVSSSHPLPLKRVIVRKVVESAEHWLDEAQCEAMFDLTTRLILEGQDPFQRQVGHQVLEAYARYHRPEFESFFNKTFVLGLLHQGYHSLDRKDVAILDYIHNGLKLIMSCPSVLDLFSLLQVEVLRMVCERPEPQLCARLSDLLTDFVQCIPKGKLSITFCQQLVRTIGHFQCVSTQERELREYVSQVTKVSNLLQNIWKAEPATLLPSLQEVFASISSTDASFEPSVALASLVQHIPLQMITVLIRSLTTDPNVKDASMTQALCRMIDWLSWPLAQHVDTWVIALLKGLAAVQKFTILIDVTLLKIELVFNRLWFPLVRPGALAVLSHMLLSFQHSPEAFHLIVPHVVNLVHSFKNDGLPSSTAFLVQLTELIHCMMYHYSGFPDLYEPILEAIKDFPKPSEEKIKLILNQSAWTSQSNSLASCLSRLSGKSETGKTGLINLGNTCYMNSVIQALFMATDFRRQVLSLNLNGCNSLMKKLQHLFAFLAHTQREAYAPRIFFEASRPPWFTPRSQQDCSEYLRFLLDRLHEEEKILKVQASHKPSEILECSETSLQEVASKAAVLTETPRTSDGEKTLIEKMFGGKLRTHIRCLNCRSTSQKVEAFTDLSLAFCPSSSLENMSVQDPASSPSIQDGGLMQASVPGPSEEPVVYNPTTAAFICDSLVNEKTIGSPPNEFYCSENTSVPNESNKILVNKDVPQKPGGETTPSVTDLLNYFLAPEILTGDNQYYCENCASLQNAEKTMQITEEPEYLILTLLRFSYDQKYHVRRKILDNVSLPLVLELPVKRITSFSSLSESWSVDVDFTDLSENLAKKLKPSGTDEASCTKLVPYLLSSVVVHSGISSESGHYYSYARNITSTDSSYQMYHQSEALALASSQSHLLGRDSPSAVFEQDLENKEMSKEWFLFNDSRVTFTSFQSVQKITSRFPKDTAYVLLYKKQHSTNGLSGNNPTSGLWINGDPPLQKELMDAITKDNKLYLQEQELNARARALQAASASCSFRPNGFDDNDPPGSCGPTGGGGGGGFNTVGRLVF
Procedure, shortened: as §1

USP39 = target: T3, USP39 (UniProt Q53GS9)
T3 sequence (whole entry): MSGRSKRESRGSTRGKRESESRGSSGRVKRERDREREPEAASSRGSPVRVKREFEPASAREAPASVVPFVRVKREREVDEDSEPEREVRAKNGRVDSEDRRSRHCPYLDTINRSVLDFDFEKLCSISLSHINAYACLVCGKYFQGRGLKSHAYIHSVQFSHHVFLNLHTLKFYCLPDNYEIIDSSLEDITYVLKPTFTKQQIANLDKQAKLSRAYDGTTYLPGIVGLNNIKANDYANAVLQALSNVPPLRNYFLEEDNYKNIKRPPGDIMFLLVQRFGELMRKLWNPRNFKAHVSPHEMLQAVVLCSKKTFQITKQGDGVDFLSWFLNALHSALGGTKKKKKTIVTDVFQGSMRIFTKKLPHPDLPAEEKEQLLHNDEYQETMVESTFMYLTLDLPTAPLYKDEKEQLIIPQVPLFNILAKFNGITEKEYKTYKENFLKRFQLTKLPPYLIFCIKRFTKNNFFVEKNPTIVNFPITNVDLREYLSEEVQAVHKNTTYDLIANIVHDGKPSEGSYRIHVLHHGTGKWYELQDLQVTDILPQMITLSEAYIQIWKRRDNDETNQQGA
Procedure, shortened: as §1

USP4 = target: T4, USP4 (UniProt Q13107)
T4 sequence (whole entry): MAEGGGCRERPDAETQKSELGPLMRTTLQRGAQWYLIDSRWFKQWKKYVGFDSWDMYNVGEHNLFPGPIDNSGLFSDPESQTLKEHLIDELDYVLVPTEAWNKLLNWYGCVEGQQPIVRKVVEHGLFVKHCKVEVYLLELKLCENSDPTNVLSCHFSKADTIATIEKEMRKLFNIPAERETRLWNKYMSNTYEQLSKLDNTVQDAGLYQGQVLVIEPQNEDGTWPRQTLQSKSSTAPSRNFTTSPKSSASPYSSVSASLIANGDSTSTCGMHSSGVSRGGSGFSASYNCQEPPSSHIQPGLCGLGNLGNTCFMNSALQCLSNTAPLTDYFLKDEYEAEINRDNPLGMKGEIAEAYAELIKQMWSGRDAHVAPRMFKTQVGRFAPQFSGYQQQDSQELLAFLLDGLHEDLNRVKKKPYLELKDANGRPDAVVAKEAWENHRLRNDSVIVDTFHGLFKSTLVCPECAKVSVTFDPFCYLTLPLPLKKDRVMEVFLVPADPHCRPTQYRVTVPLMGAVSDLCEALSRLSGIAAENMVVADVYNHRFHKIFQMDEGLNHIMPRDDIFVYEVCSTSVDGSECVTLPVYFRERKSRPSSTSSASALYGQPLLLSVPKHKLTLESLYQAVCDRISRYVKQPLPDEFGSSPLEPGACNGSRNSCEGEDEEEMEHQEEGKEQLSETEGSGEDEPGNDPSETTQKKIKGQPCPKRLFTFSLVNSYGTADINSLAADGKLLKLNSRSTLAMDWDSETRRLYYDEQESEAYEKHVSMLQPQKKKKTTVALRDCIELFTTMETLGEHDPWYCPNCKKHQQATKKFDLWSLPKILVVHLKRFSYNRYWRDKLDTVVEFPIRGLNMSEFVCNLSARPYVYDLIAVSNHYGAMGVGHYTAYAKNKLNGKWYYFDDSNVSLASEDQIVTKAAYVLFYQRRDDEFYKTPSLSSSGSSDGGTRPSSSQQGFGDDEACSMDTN
Procedure, shortened: as §1

Measured: log2 ratio of Biotin-Ahx-Ub-VS probe labelling

Chain of USP34 (Q70CQ2 whole entry, the tested form may be a part): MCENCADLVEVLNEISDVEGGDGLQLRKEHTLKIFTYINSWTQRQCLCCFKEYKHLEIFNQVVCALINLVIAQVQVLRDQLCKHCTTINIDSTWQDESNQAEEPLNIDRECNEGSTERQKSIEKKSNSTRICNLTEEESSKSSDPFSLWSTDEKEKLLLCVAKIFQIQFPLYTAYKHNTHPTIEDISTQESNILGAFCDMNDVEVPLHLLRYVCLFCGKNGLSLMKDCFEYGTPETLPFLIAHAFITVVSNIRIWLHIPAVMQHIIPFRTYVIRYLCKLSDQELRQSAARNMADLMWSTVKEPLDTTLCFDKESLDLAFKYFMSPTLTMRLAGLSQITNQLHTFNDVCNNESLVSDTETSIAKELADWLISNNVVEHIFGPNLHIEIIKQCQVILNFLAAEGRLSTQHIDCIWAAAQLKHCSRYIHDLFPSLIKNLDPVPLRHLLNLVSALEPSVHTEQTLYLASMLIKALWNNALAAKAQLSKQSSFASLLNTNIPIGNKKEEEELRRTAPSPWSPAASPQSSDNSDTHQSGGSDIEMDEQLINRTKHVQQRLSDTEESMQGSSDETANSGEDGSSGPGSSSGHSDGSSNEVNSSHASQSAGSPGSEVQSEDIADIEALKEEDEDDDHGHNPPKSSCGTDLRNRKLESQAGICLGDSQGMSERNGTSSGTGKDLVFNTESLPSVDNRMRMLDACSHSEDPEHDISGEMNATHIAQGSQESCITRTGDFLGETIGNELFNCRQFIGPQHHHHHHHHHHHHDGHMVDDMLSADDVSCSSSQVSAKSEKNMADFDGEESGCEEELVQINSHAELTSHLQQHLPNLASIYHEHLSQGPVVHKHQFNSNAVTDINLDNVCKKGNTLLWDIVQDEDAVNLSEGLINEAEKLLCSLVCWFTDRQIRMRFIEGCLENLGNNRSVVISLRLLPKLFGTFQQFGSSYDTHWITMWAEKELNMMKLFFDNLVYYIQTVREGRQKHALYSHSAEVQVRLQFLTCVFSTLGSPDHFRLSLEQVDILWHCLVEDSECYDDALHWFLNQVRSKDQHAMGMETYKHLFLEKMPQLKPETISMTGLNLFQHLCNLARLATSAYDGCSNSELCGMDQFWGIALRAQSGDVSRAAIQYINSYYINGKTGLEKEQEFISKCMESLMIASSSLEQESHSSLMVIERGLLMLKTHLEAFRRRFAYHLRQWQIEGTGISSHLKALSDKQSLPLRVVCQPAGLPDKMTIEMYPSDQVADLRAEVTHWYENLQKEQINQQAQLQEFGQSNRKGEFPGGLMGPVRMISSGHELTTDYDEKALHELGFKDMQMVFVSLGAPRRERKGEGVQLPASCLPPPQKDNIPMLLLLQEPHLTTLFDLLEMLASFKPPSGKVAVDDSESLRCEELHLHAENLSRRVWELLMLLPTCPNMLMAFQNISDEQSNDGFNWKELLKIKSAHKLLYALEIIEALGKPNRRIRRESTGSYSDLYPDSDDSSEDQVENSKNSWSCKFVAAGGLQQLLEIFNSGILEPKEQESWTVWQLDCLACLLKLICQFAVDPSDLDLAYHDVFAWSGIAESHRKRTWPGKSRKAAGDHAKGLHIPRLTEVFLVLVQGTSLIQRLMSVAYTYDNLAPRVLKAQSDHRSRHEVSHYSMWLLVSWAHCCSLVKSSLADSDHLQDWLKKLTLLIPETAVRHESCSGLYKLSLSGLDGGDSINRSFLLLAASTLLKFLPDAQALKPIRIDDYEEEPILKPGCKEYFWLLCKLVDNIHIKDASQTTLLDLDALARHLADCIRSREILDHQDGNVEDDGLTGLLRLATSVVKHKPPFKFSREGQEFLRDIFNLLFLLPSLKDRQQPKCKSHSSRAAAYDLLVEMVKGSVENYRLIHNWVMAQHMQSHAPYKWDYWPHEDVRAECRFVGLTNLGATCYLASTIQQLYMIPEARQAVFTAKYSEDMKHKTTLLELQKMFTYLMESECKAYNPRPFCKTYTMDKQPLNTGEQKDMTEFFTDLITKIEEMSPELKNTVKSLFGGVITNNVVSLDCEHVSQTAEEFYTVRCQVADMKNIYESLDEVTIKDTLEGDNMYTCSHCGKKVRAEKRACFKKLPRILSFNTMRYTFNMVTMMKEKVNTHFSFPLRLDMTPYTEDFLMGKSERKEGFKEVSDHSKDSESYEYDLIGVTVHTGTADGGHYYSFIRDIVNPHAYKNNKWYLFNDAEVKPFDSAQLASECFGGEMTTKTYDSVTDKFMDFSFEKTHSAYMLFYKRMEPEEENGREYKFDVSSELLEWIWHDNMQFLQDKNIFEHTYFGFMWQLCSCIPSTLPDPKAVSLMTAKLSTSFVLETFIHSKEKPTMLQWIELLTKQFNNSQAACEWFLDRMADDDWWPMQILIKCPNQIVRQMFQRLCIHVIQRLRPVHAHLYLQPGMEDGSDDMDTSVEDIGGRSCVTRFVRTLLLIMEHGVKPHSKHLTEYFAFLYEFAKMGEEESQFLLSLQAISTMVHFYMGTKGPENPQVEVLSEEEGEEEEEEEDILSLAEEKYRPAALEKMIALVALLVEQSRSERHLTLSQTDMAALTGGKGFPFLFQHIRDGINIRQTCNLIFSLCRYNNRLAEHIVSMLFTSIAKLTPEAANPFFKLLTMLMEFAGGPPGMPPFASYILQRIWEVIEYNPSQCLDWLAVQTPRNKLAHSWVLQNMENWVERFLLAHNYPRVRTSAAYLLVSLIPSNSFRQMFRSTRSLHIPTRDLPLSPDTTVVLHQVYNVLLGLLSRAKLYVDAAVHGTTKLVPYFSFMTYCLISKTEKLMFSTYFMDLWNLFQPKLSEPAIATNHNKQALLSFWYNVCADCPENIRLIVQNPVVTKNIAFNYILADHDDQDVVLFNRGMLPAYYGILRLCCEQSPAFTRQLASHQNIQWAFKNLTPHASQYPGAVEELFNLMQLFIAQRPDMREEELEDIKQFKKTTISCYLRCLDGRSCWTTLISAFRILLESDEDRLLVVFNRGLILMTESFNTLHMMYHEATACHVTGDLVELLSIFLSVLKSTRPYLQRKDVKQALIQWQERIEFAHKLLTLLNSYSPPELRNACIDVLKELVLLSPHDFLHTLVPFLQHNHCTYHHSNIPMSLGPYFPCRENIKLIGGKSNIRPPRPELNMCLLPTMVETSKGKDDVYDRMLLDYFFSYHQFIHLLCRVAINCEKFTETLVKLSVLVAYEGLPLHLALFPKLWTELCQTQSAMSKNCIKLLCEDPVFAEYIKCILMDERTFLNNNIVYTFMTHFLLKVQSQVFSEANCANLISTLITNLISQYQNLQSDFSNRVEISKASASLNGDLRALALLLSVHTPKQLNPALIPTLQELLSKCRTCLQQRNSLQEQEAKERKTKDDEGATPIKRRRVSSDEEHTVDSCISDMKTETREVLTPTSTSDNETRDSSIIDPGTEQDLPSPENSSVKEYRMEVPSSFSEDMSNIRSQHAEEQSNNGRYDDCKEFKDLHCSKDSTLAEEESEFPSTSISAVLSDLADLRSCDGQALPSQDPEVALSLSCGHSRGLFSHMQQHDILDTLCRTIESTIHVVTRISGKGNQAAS

COCC[C@@H](NC(=O)CCl)c1ccccc1
inactive: USP34 -0.0495 | USP36 -0.11 | USP38 0.0786 | USP39 -0.0498 | USP4 0.0432
